Results from PubChem BioAssay (Tox21).
Several values for one entry are separate records, joined by “and”; a condition that tells them apart may be missing. Equal entries are not always repeated. Inconclusive results are not listed. Entries that show only a call come without a potency. More than one record can exist for a structure, and the calls need not agree. Activity calls are given as the source filed them. Unless noted, the call rests on the fitted dose curve. Numbered stars: 1 amine (or outer) side, 2 acyl side, 3 side chain; on linkers, the order of the positions; unused ones are H or OH. Bridge positions count the residues as written; N and C are the ends. Square brackets hold non-standard residues; d marks the D form. Peptide text beside a SMILES is read from it. I, II: the chains in the order shown. Actinocin(9to1) = Cc1c2oc3c(C)ccc(C(=O)[*:1])c3nc-2c(C(=O)[*:2])c(N)c1=O; NMeV = CN[C@H](C(=O)O)C(C)C; Sar = CNCC(=O)O

Experiments:
[1] = Nuclear factor erythroid 2-related factor 2/antioxidant responsive element (Nrf2/ARE) small molecule agonists: qHTS cell viability counter screen in human keratinocytes (AID 1919968; active means well fitted curve in the direction sought with a large enough effect in the repeat runs; an effect the other way counts as inactive or inconclusive; further: nearly all actives have a fitted effect of over 55% in size; further: potency means the concentration at half of the fitted maximal effect)
Method in brief: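 After a 5 h attachment period, ARE-reporter keratinocytes were dosed with compounds in DMSO and then cultured 23 h at 37 C. Cell viability came from CellTiter-Fluor signal read after a further 1 h.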

[2] = Nuclear factor erythroid 2-related factor 2/antioxidant responsive element (Nrf2/ARE) small molecule agonists: luciferase reporter gene qHTS assay in human keratinocytes (AID 1919969); further: nearly all actives have a fitted effect of over 35% in size; further: potency means the concentration at half of the fitted maximal effect
[3] = molecular target: Gonadotropin-releasing hormone receptor (Homo sapiens) (UniProt P30968); assay: Human gonadotropin-releasing hormone receptor (GnRHR) small molecule agonists, calcium flux assay in GnRHR-HEK293 cells (AID 1920063); further: nearly all actives have a fitted effect of over 35% in size
Method in brief: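 We seeded human GnRHR-expressing HEK293 cells for 18 hours, loaded them with calcium dye for an hour at 37 C, added test compounds, and recorded fluorescence intensity kinetically for three minutes.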

[4] = molecular target: KiSS-1 receptor (Homo sapiens) (UniProt Q969F8); assay: Human kisspeptin (KISS1R) small molecule agonists, calcium flux assay in KISS1R-HEK293 cells (AID 1920064; active means well fitted curve in the direction sought with a large enough effect in the repeat runs; an effect the other way counts as inactive or inconclusive)
Method in brief: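 Kinetic calcium assay, 1 s sampling over 3 min at Ex/Em 480/540, in HEK293 cells engineered with human KISS1R; compounds delivered in DMSO after 1 h dye loading.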

[5] = G protein-coupled receptor (GPCR) small molecule agonists, calcium flux assay: HEK293 wild type cell line counter screen (AID 1920065)
Method in brief: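 Calcium-sensitive dye, loaded 1 h at 37 C into cells cultured 18 h, reports compound-evoked calcium release as fluorescence (Ex/Em 480/540), measured over 3 min. Agonist mode; 15-point titrations, triplicate.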

[6] = p53 small molecule agonists, cell-based qHTS assay with human liver microsomes (AID 1963577);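 further: p53 response element beta-lactamase reporter cells with liver microsomes plus NADPH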
Method in brief: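 HLM-supplemented p53RE-bla reporter assay: 16 h compound exposure at 37 C, microsomes and NADPH each 0.5 mg/mL final, read by fluorescence intensity.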

[7] = p53 small molecule agonists, cell-based qHTS assay with human liver microsomes: qHTS cell viability counter screen (AID 1963579); further: nearly all actives have a fitted effect of over 45% in size
Method in brief: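 Viability of p53RE-bla cells is measured as CellTiter-Glo luminescence following a 16 h, 37 C incubation with compound, liver microsomes from human donors and NADPH.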

[8] = p53 small molecule agonists, cell-based qHTS assay: qHTS cell viability counter screen (AID 1963581); further: nearly all actives have a fitted effect of over 45% in size
Method in brief: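 Following 5 h attachment, HCT-116 p53RE-bla cells took up compound for 16 h at 37 C; the reporter was read with B/G FRET substrate (2 h RT), and viability then via CellTiter-Glo ATP luminescence.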

[9] = molecular target: 5-hydroxytryptamine receptor 2A (Homo sapiens) (UniProt P28223); assay: 5-hydroxytryptamine receptor 2A (HTR2A) small molecule antagonists, cell-based qHTS assay (AID 1963586); further: nearly all actives have a fitted effect of over 45% in size
Method in brief: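 Antagonist-mode intracellular calcium assay: DOI (4 nM) added after 5 min compound pre-incubation at room temperature to dye-loaded HTR2A-CHO cells. Fluorescence followed for 3 min, sampled every second.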

[10] = molecular target: Muscarinic acetylcholine receptor M1 (Homo sapiens) (UniProt P11229); assay: Cholinergic receptor muscarinic 1 (CHRM1) small molecule antagonists, cell-based qHTS assay (AID 1963588); further: nearly all actives have a fitted effect of over 40% in size
Method in brief: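 CHRM1-CHO calcium-flux assay, antagonist mode. Cells were seeded 18 h, dye-loaded 1 h at 37 C and given compound for 5 min at RT, then acetylcholine was added at 50nM. FDSS fluorescence was read 3 min; 15 concentrations, three runs.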

[11] = molecular target: Muscarinic acetylcholine receptor M1 (Homo sapiens) (UniProt P11229); assay: Cholinergic receptor muscarinic 1 (CHRM1) small molecule agonists, cell-based qHTS assay (AID 1963589); further: nearly all actives have a fitted effect of over 35% in size
Method in brief: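 Measures agonist-induced intracellular calcium rise. Stable human CHRM1 CHO line, 1 h dye load at 37 C, compounds from DMSO, kinetic fluorescence read.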

[12] = cAMP Responsive Elements (CRE) small molecule agonists, cell-based qHTS assay (AID 1963590)
Method in brief: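 A CRE-responsive beta-lactamase reporter in HEK 293T cells was used. Treatment ran 3 h at 37 C; detection used LiveBLAzer B/G FRET substrate for 2 h at room temperature.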

[13] = cAMP Responsive Elements (CRE) small molecule antagonists, cell-based qHTS assay (AID 1963591; active means well fitted inhibition curve with a large enough effect in the signal ratio in the repeat runs, not every such curve was filed as active; the % refers to the signal ratio)
Method in brief: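 HEK293T cells carrying a CRE-driven beta-lactamase reporter receive compound and NKH477 (0.25 uM final) for 3 h. Fluorescence from LiveBLAzer B/G FRET substrate is read after 2 h at room temperature.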

[14] = molecular target: Beta-2 adrenergic receptor (Homo sapiens) (UniProt P07550); assay: Adrenergic beta2 receptor (ADRB2) small molecule antagonists, cell-based qHTS assay (AID 1963592); further: series mostly up to about 92 µM; nearly all actives have a fitted effect of over 50% in size
Method in brief: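 Cells (CHO, stable ADRB2 overexpression) incubated 18-20hr at 37C; compounds added from DMSO; agonist mix (1nM isoproterenol, 100uM IBMX, 25uM Ro-20-1724) added; 0.5hr RT; d2-cAMP and anti-cAMP-cryptate added; 1hr RT; 665/615 nm read.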

[15] = molecular target: D(2) dopamine receptor (Homo sapiens) (UniProt P14416); assay: Dopamine D2 receptor (DRD2) small molecule agonists, cell-based qHTS assay (AID 1963594); further: nearly all actives have a fitted effect of over 35% in size
Method in brief: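 HEK293 cells stably expressing DRD2 were cultured 24 h at 37 C, then given Ro20-1724 (0.1 mM final) and compounds for 10 min at room temperature. NKH477 (200nM) was then added for 30 min. cAMP was read by HTRF.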

[16] = molecular target: D(2) dopamine receptor (Homo sapiens) (UniProt P14416); assay: Dopamine D2 receptor (DRD2) small molecule antagonists, cell-based qHTS assay (AID 1963595; active means well fitted inhibition curve with a large enough effect in the signal ratio in the repeat runs, with a control signal flat; the % refers to the signal ratio)
Method in brief: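 Antagonism was scored as restored cAMP in HEK293-DRD2 cells. These cells were stimulated with 200 nM NKH477 and 12 nM quinpirole for 30 min at room temperature, in the presence of 0.1 mM Ro20-1724.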

[17] = p53 small molecule agonists, cell-based qHTS assay with rat liver microsomes: qHTS cell viability counter screen (AID 1963580); further: nearly all actives have a fitted effect of over 45% in size
Method in brief: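 p53RE-bla HCT-116 cells (4,000/well) rested 5 h at 37 C, then given Tox21 compounds in DMSO with rat liver microsomes (0.5 mg/mL final) plus NADPH (0.5 mg/mL final) for 16 h at 37 C. Viability read by CellTiter-Glo luminescence after 30 min at room temperature.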

[18] = p53 small molecule agonists, cell-based qHTS assay (AID 1963582; active means well fitted activation curve with a large enough effect in the signal ratio in the repeat runs, not every such curve was filed as active; the % refers to the signal ratio; further: potency means the concentration at half of the fitted maximal effect)
Method in brief: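 In this cell-based concentration-response screen, a p53 response element drives beta-lactamase; cells received DMSO-borne compounds after 5 h culture and were incubated a further 16 h before FRET substrate development.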

[19] = molecular target: 5-hydroxytryptamine receptor 2A (Homo sapiens) (UniProt P28223); assay: 5-hydroxytryptamine receptor 2A (HTR2A) small molecule agonists, cell-based qHTS assay (AID 1963587); further: nearly all actives have a fitted effect of over 30% in size
Method in brief: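 HTR2A-CHO cells, plated 18 h at 37 C/5% CO2, dye-loaded 1 h at 37 C; compounds in DMSO added by pin tool (agonist mode). Intracellular calcium flux read as kinetic fluorescence on FDSS over 2 min at 1 s intervals.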

[20] = molecular target: Beta-2 adrenergic receptor (Homo sapiens) (UniProt P07550); assay: Adrenergic beta2 receptor (ADRB2) small molecule agonists, cell-based qHTS assay (AID 1963593);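 further: CHO cells stably overexpressing human ADRB2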
Method in brief: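 CHO cells stably over-expressing ADRB2 were plated overnight at 37C, then dosed with compounds plus a stimulation mix containing 100uM IBMX and 25uM Ro-20-1724 for 0.5hr at room temperature. cAMP was measured by HTRF competition, 1hr.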

Chain of Muscarinic acetylcholine receptor M1 (Homo sapiens) (P11229 whole entry, looked up): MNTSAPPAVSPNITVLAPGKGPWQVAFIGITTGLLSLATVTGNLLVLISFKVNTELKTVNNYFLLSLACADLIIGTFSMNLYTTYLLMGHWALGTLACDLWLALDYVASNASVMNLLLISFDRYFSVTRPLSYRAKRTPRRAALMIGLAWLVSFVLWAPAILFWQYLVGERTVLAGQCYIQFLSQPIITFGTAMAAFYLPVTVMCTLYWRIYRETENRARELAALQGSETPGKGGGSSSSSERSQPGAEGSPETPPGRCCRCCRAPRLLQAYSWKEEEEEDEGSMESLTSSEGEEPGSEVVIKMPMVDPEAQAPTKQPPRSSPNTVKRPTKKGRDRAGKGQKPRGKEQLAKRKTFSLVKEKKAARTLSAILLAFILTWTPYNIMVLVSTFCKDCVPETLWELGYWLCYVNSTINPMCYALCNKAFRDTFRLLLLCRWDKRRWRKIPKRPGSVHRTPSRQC
Chain of 5-hydroxytryptamine receptor 2A (Homo sapiens) (P28223 whole entry, looked up): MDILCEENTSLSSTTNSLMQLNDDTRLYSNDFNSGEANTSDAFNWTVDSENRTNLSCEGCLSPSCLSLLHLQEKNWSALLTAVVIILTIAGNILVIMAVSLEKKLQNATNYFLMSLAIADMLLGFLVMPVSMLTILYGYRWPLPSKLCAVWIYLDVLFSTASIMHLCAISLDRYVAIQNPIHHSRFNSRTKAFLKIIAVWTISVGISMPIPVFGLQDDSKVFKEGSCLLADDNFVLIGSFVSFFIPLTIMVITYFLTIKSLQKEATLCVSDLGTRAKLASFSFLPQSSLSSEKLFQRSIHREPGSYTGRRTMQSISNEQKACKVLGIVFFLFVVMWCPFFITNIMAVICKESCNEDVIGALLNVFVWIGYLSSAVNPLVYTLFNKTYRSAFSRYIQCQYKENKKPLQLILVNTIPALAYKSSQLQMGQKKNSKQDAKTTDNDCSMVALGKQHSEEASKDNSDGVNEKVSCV
Chain of KiSS-1 receptor (Homo sapiens) (Q969F8 whole entry, looked up): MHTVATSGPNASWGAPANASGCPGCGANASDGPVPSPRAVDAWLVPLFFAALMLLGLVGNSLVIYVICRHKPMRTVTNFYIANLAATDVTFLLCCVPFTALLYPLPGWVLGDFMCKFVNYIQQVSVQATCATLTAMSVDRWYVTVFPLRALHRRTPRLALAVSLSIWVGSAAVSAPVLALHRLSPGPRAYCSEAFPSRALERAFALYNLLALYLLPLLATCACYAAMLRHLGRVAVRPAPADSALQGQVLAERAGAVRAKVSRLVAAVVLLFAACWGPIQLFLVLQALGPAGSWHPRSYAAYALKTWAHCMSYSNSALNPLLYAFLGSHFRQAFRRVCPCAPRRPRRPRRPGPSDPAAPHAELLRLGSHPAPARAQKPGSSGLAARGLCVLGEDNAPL
Chain of Beta-2 adrenergic receptor (Homo sapiens) (P07550 whole entry, looked up): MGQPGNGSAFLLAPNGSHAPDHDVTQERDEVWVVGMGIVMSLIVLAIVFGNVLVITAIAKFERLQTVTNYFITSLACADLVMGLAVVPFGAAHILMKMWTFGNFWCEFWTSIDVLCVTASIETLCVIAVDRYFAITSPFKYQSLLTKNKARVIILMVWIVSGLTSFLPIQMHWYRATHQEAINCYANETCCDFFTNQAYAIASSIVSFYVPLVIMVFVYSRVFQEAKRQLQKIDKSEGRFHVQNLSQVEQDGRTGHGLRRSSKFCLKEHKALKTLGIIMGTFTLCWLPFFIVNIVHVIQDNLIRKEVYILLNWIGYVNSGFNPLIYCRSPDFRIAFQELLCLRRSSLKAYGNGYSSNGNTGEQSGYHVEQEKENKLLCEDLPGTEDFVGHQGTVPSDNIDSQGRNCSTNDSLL
Chain of Gonadotropin-releasing hormone receptor (Homo sapiens) (P30968 whole entry, looked up): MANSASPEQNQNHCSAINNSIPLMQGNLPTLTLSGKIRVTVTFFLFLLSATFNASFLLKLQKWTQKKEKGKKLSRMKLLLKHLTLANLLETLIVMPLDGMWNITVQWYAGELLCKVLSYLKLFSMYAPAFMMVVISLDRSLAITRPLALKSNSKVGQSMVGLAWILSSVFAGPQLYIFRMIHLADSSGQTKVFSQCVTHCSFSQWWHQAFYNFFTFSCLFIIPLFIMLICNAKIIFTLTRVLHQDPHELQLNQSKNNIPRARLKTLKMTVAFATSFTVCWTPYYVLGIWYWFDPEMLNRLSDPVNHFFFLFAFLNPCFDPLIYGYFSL
Chain of D(2) dopamine receptor (Homo sapiens) (P14416 whole entry, looked up): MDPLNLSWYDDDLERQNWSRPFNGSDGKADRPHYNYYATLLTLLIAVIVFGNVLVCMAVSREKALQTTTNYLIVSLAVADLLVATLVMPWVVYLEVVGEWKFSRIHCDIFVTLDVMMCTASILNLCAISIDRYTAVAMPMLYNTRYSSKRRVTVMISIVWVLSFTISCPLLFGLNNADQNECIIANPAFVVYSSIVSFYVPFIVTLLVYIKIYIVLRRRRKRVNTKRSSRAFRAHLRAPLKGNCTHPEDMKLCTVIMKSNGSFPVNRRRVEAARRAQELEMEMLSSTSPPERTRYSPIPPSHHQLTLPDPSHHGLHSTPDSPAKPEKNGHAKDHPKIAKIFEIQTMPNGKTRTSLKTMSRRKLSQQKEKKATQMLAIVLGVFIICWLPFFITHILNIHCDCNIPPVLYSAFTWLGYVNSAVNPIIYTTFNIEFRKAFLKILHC

Compound	Potency [1]	Potency [2]	Potency [3]	Potency [4]	Potency [5]	Potency [6]	Potency [7]	Potency [8]	Potency [9]	Potency [10]	Potency [11]	Potency [12]	Potency [13]	Potency [14]	Potency [15]	Potency [16]	Potency [17]	Potency [18]	Potency [19]	Potency [20]
COc1cc(/C=C/C(=O)O[C@H]2CC[C@]34C[C@]35CC[C@]3(C)[C@@H]([C@H](C)CCC=C(C)C)CC[C@@]3(C)[C@@H]5CC[C@H]4C2(C)C)ccc1O	inactive	inactive	inactive	inactive	inactive	inactive	inactive	inactive	inactive	inactive	inactive	inactive	inactive	inactive	inactive	inactive				
C[C@@H]1CCN(C(=O)[C@H](CCCN=C(N)N)NS(=O)(=O)c2cccc3c2NC[C@H](C)C3)[C@@H](C(=O)O)C1	inactive	inactive	inactive	inactive	inactive	inactive		inactive	inactive	inactive	inactive	inactive	inactive	inactive	inactive		inactive	inactive	inactive	
N#CCC(=O)O	inactive	inactive	inactive	inactive	inactive	inactive	inactive	inactive	inactive	inactive	inactive	inactive		inactive	inactive	inactive		inactive	inactive	inactive
COc1cc(Cl)ccc1Cl	inactive	inactive	inactive	inactive	inactive	inactive	inactive		inactive	inactive	inactive	inactive	inactive	inactive	inactive	inactive	inactive	inactive	inactive	
CNC(=O)c1c(I)c(NC(C)=O)c(I)c(C(=O)O)c1I	inactive	inactive	inactive	inactive	inactive		inactive	inactive	inactive	inactive	inactive	inactive	inactive	inactive	inactive	inactive	inactive	inactive	inactive	inactive
CCN(CCO)c1cccc(C)c1	inactive	inactive	inactive	inactive	inactive	inactive		inactive	inactive	inactive	inactive	inactive	inactive	inactive	inactive	inactive	inactive	inactive	inactive	
C[N+](C)(CCOc1ccccc1)Cc1cccs1	inactive	inactive	inactive	inactive	inactive	inactive	inactive	inactive	inactive		inactive	inactive			inactive	inactive		inactive	inactive	inactive
O=C(c1ccccc1O)c1ccccc1O	inactive	inactive	inactive	inactive	inactive	inactive		inactive		inactive	inactive	inactive	inactive	inactive	inactive	inactive	inactive	inactive	inactive	inactive
Cc1c2oc3c(C)ccc(C(=O)N[C@@H]4C(=O)N[C@H](C(C)C)C(=O)N5CCC[C@H]5C(=O)N(C)CC(=O)N(C)[C@@H](C(C)C)C(=O)O[C@@H]4C)c3nc-2c(C(=O)N[C@@H]2C(=O)N[C@H](C(C)C)C(=O)N3CCC[C@H]3C(=O)N(C)CC(=O)N(C)[C@@H](C(C)C)C(=O)O[C@@H]2C)c(N)c1=O (I: T[dV]P[Sar][NMeV] / II: T[dV]P[Sar][NMeV]; ester I:1-I:C, II:1-II:C; linker I:N-II:N via Actinocin(9to1))	42.1 nM (active)	inactive and 42.2 nM (active)	inactive	inactive	inactive	inactive								inactive	inactive	inactive	inactive	2.2 nM (active)		inactive
C=C[Si](OC(=C)C)(OC(=C)C)OC(=C)C	inactive	inactive	inactive	inactive	inactive	inactive	inactive		inactive	inactive	inactive	inactive	inactive	inactive	inactive				inactive	
CC(CO)CO	inactive	inactive	inactive	inactive	inactive		inactive	inactive	inactive	inactive	inactive	inactive	inactive	inactive		inactive	inactive	inactive	inactive	inactive
OCc1ccccc1O	inactive	inactive	inactive	inactive	inactive	inactive	inactive		inactive	inactive		inactive	inactive	inactive	inactive	inactive	inactive		inactive	inactive
CCCCCCCC(=O)[O-].CCCCCCCC(=O)[O-].[Zn+2]	inactive	inactive	inactive	inactive	inactive	inactive	inactive		inactive	inactive	inactive	inactive	inactive	inactive	inactive	inactive	inactive	inactive	inactive	inactive
CO[Si](CCCOCC1CO1)(OC)OC (configuration not stated)	inactive	inactive	inactive	inactive	inactive	inactive	inactive	inactive	inactive	inactive		inactive	inactive	inactive	inactive			inactive		
CC(C)OC(=O)C(O)(CC(=O)O)CC(=O)O	inactive	inactive	inactive	inactive	inactive	inactive	inactive	inactive		inactive	inactive	inactive	inactive	inactive	inactive	inactive	inactive		inactive	
C=CCCCCCCCCC(=O)OCCCC	inactive	inactive	inactive	inactive	inactive	inactive	inactive	inactive	inactive	inactive	inactive	inactive	inactive	inactive	inactive	inactive		inactive	inactive	inactive
